Results: the supplement of paper PMC10849652
Of roughly 7,900 targets only a part is listed; those with a hit were picked by preference. About 0.6% of all pairs of compound and target were hits.

Key:
Experiment in all cases: log2 fold change, soluble protein after heating vs DMSO (PISA); higher = thermal stabilisation; K562 cells, 10 uM, 30 min; active = over 0.2 and 3.5 SD of the protein, either way, in both replicates (recomputed)
bafetinib = compound: Cc1ccc(NC(=O)c2ccc(CN3CC[C@H](N(C)C)C3)c(C(F)(F)F)c2)cc1Nc1nccc(-c2cncnc2)n1 [bafetinib]
How it was run: (§1)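 K562 cells (2×10^6 cells/mL) were treated with 10 μM compound for 30 min, and aliquots were heated for 3 min over 48°C-58°C. Pooled aliquots were extracted in PBS with 0.5% NP-40 at 4°C, and the supernatant after 21,000xg for 90 min was measured by TMTpro 16plex LC-MS/MS with channel sums equalised. Reported thermal stability, relative to control samples and from duplicates, is a log2 fold change.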

[1] = compound: Cc1cccc(CC(=O)N2CCc3c2ccc(-c2cn(C)c4ncnc(N)c24)c3F)n1
How it was run: as §1

nilotinib = compound: Cc1cn(-c2cc(NC(=O)c3ccc(C)c(Nc4nccc(-c5cccnc5)n4)c3)cc(C(F)(F)F)c2)cn1 [nilotinib]
How it was run: as §1

[2] = compound: Cc1nc(Nc2n[nH]c3c2CN(C(=O)N[C@H](CN(C)C)c2ccccc2)C3(C)C)c2sccc2n1
How it was run: as §1

dasatinib = compound: Cc1nc(Nc2ncc(C(=O)Nc3c(C)cccc3Cl)s2)cc(N2CCN(CCO)CC2)n1 [dasatinib]
How it was run: as §1

[3] = compound: Cc1ncc(-c2ccnc(Nc3ccc(S(C)(=O)=O)cc3)n2)n1C(C)C
How it was run: as §1

[4] = compound: Cn1cc(-c2ccc3c(c2)CCN3C(=O)Cc2cccc(C(F)(F)F)c2)c2c(N)ncnc21
How it was run: as §1

[5] = compound: Cn1cc(-c2ccc3nnc(C(F)(F)c4ccc5ncccc5c4)n3n2)cn1
How it was run: as §1

tipifarnib = compound: Cn1cncc1[C@@](N)(c1ccc(Cl)cc1)c1ccc2c(c1)c(-c1cccc(Cl)c1)cc(=O)n2C [tipifarnib]
How it was run: as §1

mubritinib = compound: FC(F)(F)c1ccc(/C=C/c2nc(COc3ccc(CCCCn4ccnn4)cc3)co2)cc1 [mubritinib]
How it was run: as §1

[6] = compound: NC(=O)Nc1cc(-c2cccc(F)c2)sc1C(=O)N[C@H]1CCCNC1
How it was run: as §1

[7] = compound: NC(=O)c1cnc(N[C@@H]2CCCC[C@@H]2N)nc1Nc1cccc(-n2nccn2)c1
How it was run: as §1

[8] = compound: NC1(c2ccc(-c3nc4ccn5c(=O)[nH]nc5c4cc3-c3ccccc3)cc2)CCC1
How it was run: as §1

[9] = compound: NCC(=O)Nc1ccc(-n2nc(C(F)(F)F)cc2-c2ccc3c(ccc4ccccc43)c2)cc1
How it was run: as §1

entinostat = compound: Nc1ccccc1NC(=O)c1ccc(CNC(=O)OCc2cccnc2)cc1 [entinostat]
How it was run: as §1

vorinostat = compound: O=C(CCCCCCC(=O)Nc1ccccc1)NO [vorinostat]
How it was run: as §1

citarinostat = compound: O=C(CCCCCCNC(=O)c1cnc(N(c2ccccc2)c2ccccc2Cl)nc1)NO [citarinostat]
How it was run: as §1

silmitasertib = compound: O=C(O)c1ccc2c(c1)nc(Nc1cccc(Cl)c1)c1ccncc12 [silmitasertib]
How it was run: as §1

[10] = compound: O=C1NC(=O)C(c2cnc3ccccn23)=C1c1cn2c3c(cc(F)cc13)CN(C(=O)N1CCCCC1)CC2
How it was run: as §1

[11] = compound: c1cc(OCCN2CCCCC2)cc(-c2n[nH]c3ccc(-c4nnc[nH]4)cc23)c1
How it was run: as §1

Measured: log2 fold change

FADS1, A0A0A0MR51
active: [4] 0.253
inactive: bafetinib -0.03 | [1] 0.062 | nilotinib 0.004 | [2] -0.005 | dasatinib 0.011 | [3] -0.019 | [5] -0.045 | tipifarnib -0.021 | mubritinib 0.028 | [6] -0.041 | [7] -0.036 | [8] -0.074 | [9] 0.036 | entinostat -0.002 | vorinostat -0.105 | citarinostat -0.029 | silmitasertib 0.014 | [10] -0.15 | [11] -0.029

EPHX2 (UniProt P34913)
Chain of UniProt P34913 (P34913 whole entry, looked up): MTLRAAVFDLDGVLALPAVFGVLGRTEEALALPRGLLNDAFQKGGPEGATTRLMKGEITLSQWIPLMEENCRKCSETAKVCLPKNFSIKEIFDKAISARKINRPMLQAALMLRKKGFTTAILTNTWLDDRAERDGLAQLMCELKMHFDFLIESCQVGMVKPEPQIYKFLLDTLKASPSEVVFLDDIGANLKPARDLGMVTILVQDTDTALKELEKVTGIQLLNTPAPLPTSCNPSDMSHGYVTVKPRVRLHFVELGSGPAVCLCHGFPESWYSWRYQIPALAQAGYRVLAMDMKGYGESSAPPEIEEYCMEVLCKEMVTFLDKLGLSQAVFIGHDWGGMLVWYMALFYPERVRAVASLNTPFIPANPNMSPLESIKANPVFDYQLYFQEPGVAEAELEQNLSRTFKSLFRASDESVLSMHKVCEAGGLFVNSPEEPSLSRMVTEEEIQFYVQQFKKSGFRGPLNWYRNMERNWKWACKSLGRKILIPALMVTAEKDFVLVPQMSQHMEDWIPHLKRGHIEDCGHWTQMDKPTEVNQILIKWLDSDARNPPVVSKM
inactive: bafetinib 0.131 | [1] -0.097 | nilotinib 0.152 | [2] -0.029 | dasatinib -0.041 | [3] 0.073 | [4] 0.051 | [5] 0.016 | tipifarnib 0.065 | mubritinib 0.11 | [6] -0.148 | [7] -0.05 | [8] -0.016 | [9] -0.015 | entinostat 0.045 | vorinostat 0.113 | citarinostat 0.025 | silmitasertib 0.003 | [10] -0.025 | [11] -0.037

ERCC6 (UniProt Q03468)
active: bafetinib -0.775
inactive: [1] -0.016 | nilotinib 0.041 | [2] -0.087 | dasatinib -0.043 | [3] -0.021 | [4] 0.129 | [5] -0.094 | tipifarnib 0.019 | mubritinib 0.059 | [6] -0.288 | [7] -0.022 | [8] -0.062 | [9] 0.034 | entinostat -0.191 | vorinostat -0.003 | citarinostat -0.213 | silmitasertib 0.079 | [10] 0.013 | [11] -0.236

DCAF6 isoform 3 (UniProt Q58WW2)
Chain of UniProt Q58WW2 (Q58WW2 whole entry, looked up): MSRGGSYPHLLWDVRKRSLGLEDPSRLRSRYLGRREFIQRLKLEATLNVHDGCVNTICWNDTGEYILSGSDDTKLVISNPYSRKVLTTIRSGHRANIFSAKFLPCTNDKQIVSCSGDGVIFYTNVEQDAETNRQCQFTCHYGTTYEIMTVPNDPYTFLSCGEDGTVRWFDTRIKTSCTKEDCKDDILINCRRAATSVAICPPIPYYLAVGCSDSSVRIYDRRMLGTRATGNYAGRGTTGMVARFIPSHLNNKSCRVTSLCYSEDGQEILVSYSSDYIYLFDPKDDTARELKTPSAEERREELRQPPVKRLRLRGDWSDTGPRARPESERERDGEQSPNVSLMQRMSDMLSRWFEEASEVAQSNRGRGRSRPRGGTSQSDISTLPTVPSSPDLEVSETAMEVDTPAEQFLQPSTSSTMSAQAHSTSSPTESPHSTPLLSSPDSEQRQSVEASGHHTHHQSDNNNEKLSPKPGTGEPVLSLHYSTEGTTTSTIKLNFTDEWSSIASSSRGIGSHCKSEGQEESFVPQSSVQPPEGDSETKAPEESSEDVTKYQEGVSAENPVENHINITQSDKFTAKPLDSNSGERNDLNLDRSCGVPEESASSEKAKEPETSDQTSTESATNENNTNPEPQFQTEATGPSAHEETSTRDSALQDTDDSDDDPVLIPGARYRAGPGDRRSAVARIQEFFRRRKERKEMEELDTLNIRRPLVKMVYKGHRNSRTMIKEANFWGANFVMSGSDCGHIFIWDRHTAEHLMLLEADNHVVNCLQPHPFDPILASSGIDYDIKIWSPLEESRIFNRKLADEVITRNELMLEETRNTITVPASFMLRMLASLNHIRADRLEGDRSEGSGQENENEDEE
inactive: bafetinib -0.071 | [1] 0.009 | nilotinib 0.009 | [2] 0.02 | dasatinib 0.008 | [3] -0.013 | [4] -0.016 | [5] 0.031 | tipifarnib 0.027 | mubritinib 0.017 | [6] 0 | [7] 0.019 | [8] 0.026 | [9] 0.007 | entinostat -0.005 | vorinostat 0.003 | citarinostat 0.021 | silmitasertib 0.045 | [10] -0.009 | [11] -0.008

DCAF10 (UniProt Q5QP82)
Chain of UniProt Q5QP82 (Q5QP82 whole entry, looked up): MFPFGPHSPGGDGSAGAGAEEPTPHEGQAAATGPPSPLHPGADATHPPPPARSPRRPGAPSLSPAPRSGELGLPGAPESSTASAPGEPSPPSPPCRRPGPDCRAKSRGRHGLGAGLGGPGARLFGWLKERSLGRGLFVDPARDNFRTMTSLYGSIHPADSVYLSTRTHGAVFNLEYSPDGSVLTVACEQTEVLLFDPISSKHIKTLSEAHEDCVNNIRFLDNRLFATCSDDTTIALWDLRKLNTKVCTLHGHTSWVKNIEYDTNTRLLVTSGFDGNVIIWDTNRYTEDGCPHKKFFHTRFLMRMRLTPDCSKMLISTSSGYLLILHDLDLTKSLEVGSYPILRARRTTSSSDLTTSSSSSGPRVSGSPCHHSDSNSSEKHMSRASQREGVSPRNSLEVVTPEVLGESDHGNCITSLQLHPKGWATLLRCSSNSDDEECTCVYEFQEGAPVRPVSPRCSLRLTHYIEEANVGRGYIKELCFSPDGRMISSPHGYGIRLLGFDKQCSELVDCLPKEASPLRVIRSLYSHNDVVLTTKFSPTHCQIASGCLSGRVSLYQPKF
inactive: bafetinib -0.002 | [1] -0.069 | nilotinib -0.052 | [2] 0.041 | dasatinib 0.026 | [3] -0.047 | [4] 0.012 | [5] 0.007 | tipifarnib -0.054 | mubritinib -0.002 | [6] -0.018 | [7] -0.02 | [8] 0.026 | [9] 0.033 | entinostat -0.021 | vorinostat -0.015 | citarinostat 0.08 | silmitasertib 0.122 | [10] -0.028
active: [11] 0.357

ESYT1 isoform 2 (UniProt Q9BSJ8)
inactive: bafetinib 0.112 | [1] 0.137 | nilotinib -0.088 | [2] -0.208 | dasatinib -0.147 | [3] 0.022 | [4] -0.059 | [5] -0.06 | tipifarnib 0.007 | mubritinib -0.092 | [6] 0.062 | [7] 0.004 | [8] -0.004 | [9] -0.044 | entinostat 0.086 | vorinostat 0.122 | citarinostat 0.033 | silmitasertib 0.041 | [10] 0.187 | [11] -0.048

DNAJC19 (UniProt Q96DA6)
Chain of UniProt Q96DA6 (Q96DA6 whole entry, looked up): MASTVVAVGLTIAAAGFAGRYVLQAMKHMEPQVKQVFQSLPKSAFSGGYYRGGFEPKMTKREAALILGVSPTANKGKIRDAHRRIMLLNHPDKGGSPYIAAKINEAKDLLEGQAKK
inactive: bafetinib -0.123 | [1] 0.003 | nilotinib 0.025 | [2] 0.002 | dasatinib -0.003 | [3] -0.005 | [4] 0.012 | [5] 0.022 | tipifarnib 0.012 | mubritinib 0.001 | [6] -0.014 | [7] 0.004 | [8] -0.017 | [9] -0.006 | entinostat 0.004 | vorinostat -0.03 | citarinostat 0.024 | silmitasertib -0.018 | [10] 0.01 | [11] -0.015

DDX39A (UniProt O00148)
Chain of UniProt O00148 (O00148 whole entry, looked up): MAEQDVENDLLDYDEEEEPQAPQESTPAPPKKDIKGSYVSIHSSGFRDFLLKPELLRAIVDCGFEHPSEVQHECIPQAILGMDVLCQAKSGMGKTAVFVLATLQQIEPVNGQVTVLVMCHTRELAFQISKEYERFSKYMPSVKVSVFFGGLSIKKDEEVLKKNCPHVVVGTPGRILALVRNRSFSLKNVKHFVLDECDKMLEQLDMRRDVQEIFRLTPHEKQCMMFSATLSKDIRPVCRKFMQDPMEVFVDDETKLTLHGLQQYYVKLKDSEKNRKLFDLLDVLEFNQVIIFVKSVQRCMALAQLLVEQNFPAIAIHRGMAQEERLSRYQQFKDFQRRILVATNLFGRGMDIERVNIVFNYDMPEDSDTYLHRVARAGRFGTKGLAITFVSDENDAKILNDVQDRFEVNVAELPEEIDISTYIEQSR
inactive: bafetinib 0.001 | [1] 0.014 | nilotinib -0.017 | dasatinib -0.134 | [3] -0.218 | [4] -0.018 | [5] -0.007 | tipifarnib 0.079 | mubritinib -0.182 | [6] -0.067 | [7] -0.04 | [8] 0.057 | [9] -0.042 | entinostat -0.003 | vorinostat 0.048 | citarinostat -0.006 | silmitasertib -0.011 | [10] -0.107 | [11] -0.233
active: [2] -0.278

DHPS (UniProt P49366)
Chain of UniProt P49366 (P49366 whole entry, looked up): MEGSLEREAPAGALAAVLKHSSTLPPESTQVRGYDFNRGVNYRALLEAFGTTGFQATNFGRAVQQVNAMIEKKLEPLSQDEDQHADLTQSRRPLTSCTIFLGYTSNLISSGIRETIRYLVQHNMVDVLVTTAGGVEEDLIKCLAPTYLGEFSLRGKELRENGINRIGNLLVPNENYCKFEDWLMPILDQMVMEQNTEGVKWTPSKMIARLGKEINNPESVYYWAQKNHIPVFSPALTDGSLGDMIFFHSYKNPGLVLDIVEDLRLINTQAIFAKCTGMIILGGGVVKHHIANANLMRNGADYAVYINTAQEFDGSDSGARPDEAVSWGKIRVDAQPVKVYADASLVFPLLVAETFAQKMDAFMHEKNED
inactive: bafetinib 0.026 | [1] -0.057 | nilotinib 0.035 | [2] 0.001 | dasatinib 0.014 | [3] 0.004 | [4] 0.008 | [5] -0.005 | tipifarnib -0.047 | mubritinib 0.061 | [6] 0.01 | [7] 0.051 | [8] 0.014 | [9] 0.053 | entinostat -0.045 | vorinostat 0.04 | citarinostat 0.022 | silmitasertib -0.013 | [10] 0.08 | [11] -0.026

DNTTIP2 (UniProt Q5QJE6)
inactive: bafetinib 0.148 | [1] -0.05 | nilotinib 0.064 | [2] -0.02 | dasatinib 0.148 | [3] -0.29 | [4] -0.104 | [5] -0.035 | tipifarnib 0.256 | mubritinib -0.074 | [6] 0.14 | [7] -0.054 | [8] 0.155 | [9] 0.029 | entinostat -0.03 | vorinostat 0.045 | citarinostat 0.016 | silmitasertib 0.102 | [10] -0.028 | [11] -0.095

CTNNB1 (UniProt P35222)
Chain of UniProt P35222 (P35222 whole entry, looked up): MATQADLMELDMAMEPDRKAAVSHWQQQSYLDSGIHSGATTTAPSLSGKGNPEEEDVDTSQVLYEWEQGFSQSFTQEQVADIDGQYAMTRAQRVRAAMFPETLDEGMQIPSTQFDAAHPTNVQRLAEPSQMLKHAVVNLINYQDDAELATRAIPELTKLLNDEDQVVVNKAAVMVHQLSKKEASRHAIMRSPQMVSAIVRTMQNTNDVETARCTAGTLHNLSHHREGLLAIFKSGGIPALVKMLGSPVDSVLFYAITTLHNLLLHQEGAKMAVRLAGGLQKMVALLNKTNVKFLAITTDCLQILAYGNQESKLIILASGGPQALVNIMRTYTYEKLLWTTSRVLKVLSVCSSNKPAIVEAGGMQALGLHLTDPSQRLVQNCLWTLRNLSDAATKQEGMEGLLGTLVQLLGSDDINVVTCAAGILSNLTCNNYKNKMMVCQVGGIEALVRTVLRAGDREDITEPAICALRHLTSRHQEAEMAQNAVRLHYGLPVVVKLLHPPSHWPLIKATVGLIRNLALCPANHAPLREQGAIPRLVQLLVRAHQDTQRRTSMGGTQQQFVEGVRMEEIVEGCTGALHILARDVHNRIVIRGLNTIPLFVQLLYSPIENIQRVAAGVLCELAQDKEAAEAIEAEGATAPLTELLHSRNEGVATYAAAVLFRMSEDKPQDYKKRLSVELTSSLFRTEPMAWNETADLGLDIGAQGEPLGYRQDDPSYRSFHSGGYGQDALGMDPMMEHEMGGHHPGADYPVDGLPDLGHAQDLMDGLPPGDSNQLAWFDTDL
active: [3] 0.858 | [10] 1.3
inactive: bafetinib 0.026 | [1] 0.057 | nilotinib -0.056 | [2] 0.205 | dasatinib -0.149 | [4] -0.004 | [5] -0.021 | tipifarnib -0.115 | mubritinib 0.076 | [6] -0.14 | [7] -0.06 | [8] -0.18 | [9] -0.2 | entinostat -0.078 | vorinostat -0.001 | citarinostat 0.093 | silmitasertib 0.03 | [11] -0.107

CUX1 isoform 3 (UniProt P39880)
inactive: bafetinib -0.054 | [1] -0.032 | nilotinib -0.008 | [2] -0.06 | dasatinib -0.016 | [3] 0.044 | [4] 0.023 | [5] 0.08 | tipifarnib 0.046 | mubritinib 0.037 | [6] -0.016 | [7] -0.006 | [8] -0.034 | [9] -0.076 | entinostat -0.028 | vorinostat 0.034 | citarinostat 0.019 | silmitasertib 0.046 | [10] -0.022 | [11] -0.004

CUTA isoform 2 (UniProt O60888)
Chain of UniProt O60888 (O60888 whole entry, looked up): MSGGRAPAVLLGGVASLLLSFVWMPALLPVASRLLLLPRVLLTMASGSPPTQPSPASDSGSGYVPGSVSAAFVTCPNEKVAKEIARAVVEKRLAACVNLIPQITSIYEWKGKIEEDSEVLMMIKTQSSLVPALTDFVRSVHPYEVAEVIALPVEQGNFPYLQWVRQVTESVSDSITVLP
inactive: bafetinib -0.148 | [1] 0.1 | nilotinib 0.016 | [2] 0.016 | dasatinib 0 | [3] -0.01 | [4] 0.07 | [5] 0.09 | tipifarnib 0.123 | mubritinib 0.028 | [6] -0.022 | [7] 0.153 | [8] 0.013 | [9] 0.063 | entinostat 0.019 | vorinostat -0.005 | citarinostat 0.113 | silmitasertib -0.031 | [10] -0.132 | [11] -0.046

DBR1 (UniProt Q9UK59)
Chain of UniProt Q9UK59 (Q9UK59 whole entry, looked up): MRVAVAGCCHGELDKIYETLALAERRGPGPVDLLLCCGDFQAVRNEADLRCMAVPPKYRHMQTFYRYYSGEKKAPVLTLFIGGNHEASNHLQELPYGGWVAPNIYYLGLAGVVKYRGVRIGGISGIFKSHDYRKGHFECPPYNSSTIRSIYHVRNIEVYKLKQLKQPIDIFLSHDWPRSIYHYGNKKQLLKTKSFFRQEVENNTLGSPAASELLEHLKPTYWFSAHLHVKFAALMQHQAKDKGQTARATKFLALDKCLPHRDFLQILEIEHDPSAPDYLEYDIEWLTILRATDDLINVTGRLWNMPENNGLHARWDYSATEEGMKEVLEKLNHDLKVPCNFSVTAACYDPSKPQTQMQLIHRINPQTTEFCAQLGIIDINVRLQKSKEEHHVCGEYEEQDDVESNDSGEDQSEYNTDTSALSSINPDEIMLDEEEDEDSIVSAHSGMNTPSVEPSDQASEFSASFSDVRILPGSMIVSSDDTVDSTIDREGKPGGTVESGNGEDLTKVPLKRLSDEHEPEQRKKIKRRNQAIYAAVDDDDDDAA
inactive: bafetinib -0.001 | [1] 0.02 | nilotinib -0.023 | [2] 0.05 | dasatinib 0.06 | [3] -0.009 | [4] 0.021 | [5] -0.067 | tipifarnib 0.03 | mubritinib -0.002 | [6] 0.002 | [7] -0.017 | [8] -0.002 | [9] 0.052 | entinostat -0.023 | citarinostat 0.014 | silmitasertib -0.012 | [10] -0.004 | [11] -0.072
active: vorinostat -0.215

DTWD1 (UniProt Q8N5C7)
Chain of UniProt Q8N5C7 (Q8N5C7 whole entry, looked up): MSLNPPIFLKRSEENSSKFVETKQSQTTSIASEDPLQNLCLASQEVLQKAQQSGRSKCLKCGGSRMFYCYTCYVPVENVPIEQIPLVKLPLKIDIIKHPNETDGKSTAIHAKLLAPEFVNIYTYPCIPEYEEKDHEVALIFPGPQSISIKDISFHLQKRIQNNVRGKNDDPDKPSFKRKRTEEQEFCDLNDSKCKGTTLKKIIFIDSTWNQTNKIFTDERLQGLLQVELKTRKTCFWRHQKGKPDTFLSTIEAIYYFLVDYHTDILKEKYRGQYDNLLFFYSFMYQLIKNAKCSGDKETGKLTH
active: vorinostat 0.246
inactive: bafetinib 0.006 | [1] -0.014 | nilotinib 0.057 | [2] 0 | dasatinib 0.001 | [3] 0.082 | [4] 0.051 | [5] -0.027 | tipifarnib -0.02 | mubritinib 0.02 | [6] -0.001 | [7] 0.014 | [8] -0.147 | [9] -0.04 | entinostat 0.063 | citarinostat -0.001 | silmitasertib -0.004 | [10] 0.014 | [11] -0.064
